In PubChem BioAssay (Tox21):
Values joined by “and” are separate entries in the source; they are usually repeats but may differ in a detail not shown here. Identical values can stand only once. Values without a mark were called inactive. A call without a number means that no potency is given here. The source holds several records for some structures; these can differ, active in one and inactive in another. Active and inactive are the calls of the source. Unless noted, calls come from the whole dose curve; as a rule, active = well fitted curve in the direction sought with a large enough effect in the repeat runs; inconclusive = weak or mixed curves; inactive = no such curve, though single readings can be large; an effect the other way counts as inactive or inconclusive.

How the values were obtained:
[1] = qHTS assay to test for compound auto fluorescence at 535 nm (green) in HEK293 cells (AID 720680); conditions: green autofluorescence 485/535 nm; series mostly up to 91.3 µM
[2] = qHTS assay to test for compound auto fluorescence at 460 nm (blue) in HEK293 cell free culture (AID 720681); conditions: cell-free medium, autofluorescence 405/460 nm (blue); series mostly up to 91.3 µM
Outline: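 Blue fluorescence (Ex 405/Em 460 nm, triamterene-equivalent) was read immediately after pin transfer of compound or DMSO into medium (DMEM, 10% FBS) without cells.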

[3] = qHTS assay to test for compound auto fluorescence at 535 nm (green) in HEK293 cell free culture (AID 720682); conditions: cell-free medium, green autofluorescence 485/535 nm, active compounds read high; series mostly up to 91.3 µM
Outline: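 Measurement is a direct plate read of green fluorescence (485 nm in, 535 nm out) after compound addition to serum-supplemented DMEM lacking cells, with fluorescein used to express intensities.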

[4] = qHTS assay to test for compound auto fluorescence at 590 nm (red) in HEK293 cell free culture (AID 720683); conditions: cell-free medium autofluorescence, Ex540/Em590 red; series mostly up to 91.3 µM
Outline: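 Red-channel autofluorescence of compounds in culture medium (DMEM, 10% FBS), no cells, measured at 540/590 nm. Rose Bengal sodium is the reference fluorophore for equivalence.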

[5] = qHTS assay to test for compound auto fluorescence at 590 nm (red) in HepG2 cell free culture (AID 720684); conditions: cell-free medium autofluorescence, red 540/590 nm; series mostly up to 91.3 µM
Outline: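 Cell-free; medium MEM + 10% FBS; compound or DMSO added by pintool; read Ex 540/Em 590 nm; Rose Bengal sodium as red reference fluorophore.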

[6] = qHTS assay to test for compound auto fluorescence at 460 nm (blue) in HepG2 cell free culture (AID 720685); conditions: Cell-free culture medium, blue autofluorescence 405/460 nm; series mostly up to 91.3 µM
Outline: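 Cell-free plates of MEM plus 10% FBS received 23 nL compound or DMSO vehicle; blue-channel (405/460 nm) intensity scored against triamterene as reference fluorophore.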

[7] = qHTS assay to test for compound auto fluorescence at 535 nm (green) in HepG2 cell free culture (AID 720686); conditions: Cell-free medium, green autofluorescence 485/535 nm; series mostly up to 91.3 µM
[8] = molecular target: Glucocorticoid receptor (Homo sapiens) (UniProt P04150); assay: qHTS assay to identify small molecule agonists of the glucocorticoid receptor (GR) signaling pathway (AID 720691; active = well fitted activation curve with a large enough effect in the signal ratio in the repeat runs, not every such curve was filed as active; inconclusive = weak or mixed curves, or effect the other way; inactive = no such curve, though single readings can be large or run the other way; the % refers to the signal ratio; note: potency is the fitted concentration of half-maximal effect); conditions: GR-bla HeLa, beta-lactamase reporter ratio, 18 h
Sequence of Glucocorticoid receptor (Homo sapiens) (P04150 whole entry, looked up): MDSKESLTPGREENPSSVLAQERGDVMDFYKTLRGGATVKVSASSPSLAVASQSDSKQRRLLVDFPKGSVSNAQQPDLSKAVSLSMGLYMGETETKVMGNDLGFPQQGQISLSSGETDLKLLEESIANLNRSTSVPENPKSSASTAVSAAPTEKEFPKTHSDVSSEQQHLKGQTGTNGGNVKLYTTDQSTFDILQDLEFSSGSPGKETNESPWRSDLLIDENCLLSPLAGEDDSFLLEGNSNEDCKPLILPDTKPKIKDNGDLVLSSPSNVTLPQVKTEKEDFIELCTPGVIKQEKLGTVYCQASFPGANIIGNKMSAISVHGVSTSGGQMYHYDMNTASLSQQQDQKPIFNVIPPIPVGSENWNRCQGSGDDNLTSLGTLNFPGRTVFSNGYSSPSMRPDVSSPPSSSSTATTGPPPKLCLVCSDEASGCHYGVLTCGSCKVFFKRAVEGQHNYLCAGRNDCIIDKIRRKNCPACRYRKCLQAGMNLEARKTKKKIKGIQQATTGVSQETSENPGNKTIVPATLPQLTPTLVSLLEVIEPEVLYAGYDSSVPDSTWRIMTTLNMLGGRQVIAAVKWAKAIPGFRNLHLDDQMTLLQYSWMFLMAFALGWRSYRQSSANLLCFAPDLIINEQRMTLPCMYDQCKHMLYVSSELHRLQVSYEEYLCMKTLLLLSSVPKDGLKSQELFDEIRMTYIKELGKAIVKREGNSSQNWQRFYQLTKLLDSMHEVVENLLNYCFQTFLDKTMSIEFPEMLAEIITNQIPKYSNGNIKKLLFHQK
Outline: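 Measures GR pathway activation through a GRE-beta-lactamase reporter stably integrated in HeLa cells, with 18 h compound treatment at 37 C and fluorescence detection using a FRET substrate.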

[9] = qHTS assay to identify small molecule antagonists of the glucocorticoid receptor (GR) signaling pathway - cell viability counter screen (AID 720693); conditions: GR-bla HeLa viability, CellTiter-Glo luminescence, 18 h, with 5 nM dexamethasone present; series mostly up to 58.5 µM; note: nearly all actives have a fitted effect of over 55% in size
[10] = qHTS assay for identifying genotoxic compounds that show differential cytotoxicity against isogenic chicken DT40 cell lines with known DNA damage response pathways - wild type cell line (AID 743012); conditions: DT40 wild type chicken cells viability, CellTiter-Glo, 40 h; series mostly up to 68.4 µM; note: nearly all actives have a fitted effect of over 60% in size; note: potency is the fitted concentration of half-maximal effect
Outline: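 Endpoint: CellTiter-Glo luminescence, 30 min RT. Cells: wild type DT40, 300/well. Exposure: compounds in DMSO, 40 h, 37 C/5% CO2, after ~0.5 h pre-incubation.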

[11] = qHTS assay for identifying genotoxic compounds that show differential cytotoxicity against isogenic chicken DT40 cell lines with known DNA damage response pathways - Rev3 mutant cell line (AID 743014); conditions: chicken DT40 Rev3-/- viability, CellTiter-Glo, 40 h; series mostly up to 68.4 µM; note: nearly all actives have a fitted effect of over 55% in size; note: potency is the fitted concentration of half-maximal effect
[12] = qHTS assay for identifying genotoxic compounds that show differential cytotoxicity against isogenic chicken DT40 cell lines with known DNA damage response pathways - Rad54/Ku70 mutant cell line (AID 743015); conditions: DT40 Rad54/Ku70 mutant viability, CellTiter-Glo, 40 h; series mostly up to 66.8 µM; note: nearly all actives have a fitted effect of over 60% in size; note: potency is the fitted concentration of half-maximal effect
[13] = qHTS assay to identify small molecule antagonists of the androgen receptor (AR) signaling pathway - cell viability counter screen (AID 743033; note: nearly all actives have a fitted effect of over 45% in size); conditions: AR-bla HEK293 viability, CellTiter-Glo luminescence, 16 h; series mostly up to 58.5 µM
[14] = qHTS assay to identify small molecule antagonists of the androgen receptor (AR) signaling pathway using the MDA cell line - cell viability counter screen (AID 743041; note: nearly all actives have a fitted effect of over 45% in size); conditions: MDA-kb2 viability, CellTiter-Fluor, 16 h, cells co-treated with R1881 androgen agonist; series mostly up to 70.3 µM
Outline: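 Viability read by CellTiter-Fluor fluorescence in the same wells as the antagonist screen, added after 15.5 h of a 16 h, 37C exposure. Human breast carcinoma MDA-kb2 AR-luc cells, compounds co-dosed with agonist R1881.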

[15] = qHTS assay to test for compound auto fluorescence at 460 nm (blue) in HepG2 cells (AID 720687); conditions: autofluorescence 405/460 nm, 1 h; series mostly up to 91.3 µM
Outline: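 Blue-channel autofluorescence (Ex/Em 405/460 nm, triamterene-equivalent) was measured after 1 hr compound exposure at 37 C, 5% CO2. Cells were HepG2, plated overnight at 37 C in MEM plus 10% FBS.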

[16] = molecular target: Androgen receptor (Homo sapiens) (UniProt P10275); assay: qHTS assay to identify small molecule antagonists of the androgen receptor (AR) signaling pathway (AID 743035; active = well fitted inhibition curve with a large enough effect in the signal ratio in the repeat runs, not every such curve was filed as active; inconclusive = weak or mixed curves, or effect the other way; inactive = no such curve, though single readings can be large or run the other way; the % refers to the signal ratio); conditions: HEK293 AR-UAS-bla, R1881-stimulated, beta-lactamase FRET, 16 h; series mostly up to 58.5 µM
Sequence of Androgen receptor (Homo sapiens) (P10275 whole entry, looked up): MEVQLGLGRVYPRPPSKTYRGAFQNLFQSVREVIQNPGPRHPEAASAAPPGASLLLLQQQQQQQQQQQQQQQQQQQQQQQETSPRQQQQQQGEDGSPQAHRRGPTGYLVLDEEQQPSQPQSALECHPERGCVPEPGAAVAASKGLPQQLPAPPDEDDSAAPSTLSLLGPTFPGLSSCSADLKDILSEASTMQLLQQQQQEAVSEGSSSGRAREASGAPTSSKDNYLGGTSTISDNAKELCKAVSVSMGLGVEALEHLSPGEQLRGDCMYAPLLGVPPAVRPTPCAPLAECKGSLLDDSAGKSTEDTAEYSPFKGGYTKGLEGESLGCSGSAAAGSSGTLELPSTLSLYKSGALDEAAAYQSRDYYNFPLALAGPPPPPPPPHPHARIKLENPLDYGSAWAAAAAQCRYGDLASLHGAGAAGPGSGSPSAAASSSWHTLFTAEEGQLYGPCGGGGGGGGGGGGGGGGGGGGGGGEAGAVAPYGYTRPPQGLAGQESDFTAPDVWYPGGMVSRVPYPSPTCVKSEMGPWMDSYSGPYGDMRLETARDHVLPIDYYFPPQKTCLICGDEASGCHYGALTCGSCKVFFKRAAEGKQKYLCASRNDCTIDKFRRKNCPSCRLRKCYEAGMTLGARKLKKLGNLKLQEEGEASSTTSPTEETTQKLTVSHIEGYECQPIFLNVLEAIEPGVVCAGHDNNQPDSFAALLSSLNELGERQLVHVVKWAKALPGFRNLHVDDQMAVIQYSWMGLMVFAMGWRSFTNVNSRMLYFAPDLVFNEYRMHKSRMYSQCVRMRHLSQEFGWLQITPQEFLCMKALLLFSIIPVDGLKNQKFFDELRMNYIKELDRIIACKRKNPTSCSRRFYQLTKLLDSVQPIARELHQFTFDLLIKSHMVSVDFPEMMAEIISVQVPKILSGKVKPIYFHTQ
Outline: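 R1881 agonist challenge of a HEK293 UAS-beta-lactamase AR reporter line in the presence of compound (16 h, 37C); signal taken as FRET fluorescence after 2 h with LiveBLAzer B/G substrate at room temperature.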

[17] = molecular target: Androgen receptor (Homo sapiens) (UniProt P10275); assay: qHTS assay to identify small molecule agonists of the androgen receptor (AR) signaling pathway (AID 743036; active = well fitted activation curve with a large enough effect in the signal ratio in the repeat runs, with a control signal flat, not every such curve was filed as active; inconclusive = weak or mixed curves, or effect the other way; inactive = no such curve, though single readings can be large or run the other way; the % refers to the signal ratio); conditions: HEK293 AR-UAS-bla GripTite, beta-lactamase FRET ratio, 16 h; series mostly up to 62.4 µM
Outline: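 Beta-lactamase under UAS control, stably integrated in HEK293 GripTite cells, reports receptor activation. After 16 h compound treatment, cells received FRET substrate for 2 h at room temperature before fluorescence reading.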

[18] = molecular target: Androgen receptor (Homo sapiens) (UniProt P10275); assay: qHTS assay to identify small molecule agonists of the androgen receptor (AR) signaling pathway using the MDA cell line (AID 743040; note: nearly all actives have a fitted effect of over 20% in size); conditions: MDA-kb2 AR-luc cells, MMTV luciferase, 16 h; series mostly up to 70.3 µM
Outline: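 Luciferase agonist assay: 16 h compound exposure at 37C without CO2 in MDA-kb2 AR-luc cells, whose MMTV promoter responds to both AR and GR. Luminescence measured after 30 min room-temperature incubation with ONE-Glo.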

[19] = molecular target: Androgen receptor (Homo sapiens) (UniProt P10275); assay: qHTS assay to identify small molecule antagonists of the androgen receptor (AR) signaling pathway using the MDA cell line (AID 743042; note: nearly all actives have a fitted effect of over 55% in size); conditions: MDA-kb2 AR-luc, MMTV luciferase, R1881 antagonist, 16 h; series mostly up to 70.3 µM
Outline: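 Antagonist mode: compounds plus R1881 agonist added to MDA-kb2 AR-luc cells, incubated 16 h at 37C. Luciferase reporter luminescence quantified, with multiplexed CellTiter-Fluor readout for cell viability.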

[20] = molecular target: Glucocorticoid receptor (Homo sapiens) (UniProt P04150); assay: qHTS assay to identify small molecule antagonists of the glucocorticoid receptor (GR) signaling pathway (AID 720692; active = well fitted inhibition curve with a large enough effect in the signal ratio in the repeat runs, not every such curve was filed as active; inconclusive = weak or mixed curves, or effect the other way; inactive = no such curve, though single readings can be large or run the other way; the % refers to the signal ratio); conditions: GR-bla HeLa, beta-lactamase FRET ratio, dexamethasone-stimulated, 18 h; series mostly up to 58.5 µM
Outline: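 Tox21 10K library screened in concentration-response for blockade of dexamethasone (5 nM final)-induced GRE-bla reporter activity in HeLa cells; 18 h treatment, fluorescence read.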

[21] = activation: at 62.4 µM (top of the series)

COCCCOc1ccnc(CS(=O)c2nc3ccccc3[nH]2)c1C (configuration not stated)
outcome [1]: inactive | outcome [2]: inactive | outcome [3]: inactive | outcome [4]: inactive | outcome [5]: inactive | outcome [6]: inactive | outcome [7]: inactive | activation [8, 21]: 16.4% [inconclusive] (active) | activation ([8]; at 62.4 µM (top of the series)): -5.49% | outcome [9]: inactive | Potency [10]: 23.7 µM (active) and 15.3 µM (active) | Potency [11]: 29.8 µM (active) and 24.2 µM (active) | Potency [12]: 13.3 µM (active) and 19.3 µM (active) | Potency [13]: inactive | Potency [14]: inactive

OCc1cccnc1
outcome [1]: inactive | outcome [2]: inactive | outcome [3]: inactive | outcome [4]: inactive | outcome [5]: inactive | outcome [6]: inactive | outcome [7]: inactive | outcome [15]: inactive | outcome [9]: inactive | Potency [10]: inactive | Potency [11]: inactive | Potency [12]: inactive | Potency [13]: inactive

CCCCC(CC)COC(=O)CCCCC(=O)OCC(CC)CCCC (configuration not stated)
outcome [1]: inactive | outcome [2]: inactive | outcome [3]: inactive | outcome [4]: inactive | outcome [5]: inactive | outcome [6]: inactive | outcome [7]: inactive | outcome [15]: inactive | Potency [8, 21]: inactive | outcome [9]: inactive | Potency [13]: inactive | Potency [14]: inactive

CCCCCCCCCC
outcome [1]: inactive | outcome [2]: inactive | outcome [3]: inactive | outcome [4]: inactive | outcome [5]: inactive | outcome [6]: inactive | outcome [7]: inactive | outcome [15]: inactive | outcome [9]: inactive | Potency [10]: inactive | Potency [11]: inactive | Potency [12]: inactive | Potency [13]: inactive | Potency [14]: inactive

CC(c1cc2ccccc2s1)N(O)C(N)=O (configuration not stated)
outcome [1]: inactive | outcome [2]: inactive | outcome [3]: inactive | outcome [4]: inactive | outcome [5]: inactive | outcome [6]: inactive | outcome [7]: inactive | outcome [15]: inactive | Potency [8, 21]: inactive | outcome [9]: inactive | Potency [10]: inactive | Potency [12]: inactive | Potency [13]: inactive | outcome [16]: inactive | Potency [17]: inactive | Potency [18]: inactive | outcome [19]: inactive

CCCCCCCCCCCCCCCO
outcome [1]: inactive | outcome [2]: inactive | outcome [3]: inactive | outcome [4]: inactive | outcome [5]: inactive | outcome [6]: inactive | outcome [7]: inactive | outcome [9]: inactive | Potency [10]: inactive | Potency [12]: inactive | Potency [13]: inactive | Potency [14]: inactive

O=C1CCC(N2C(=O)c3ccccc3C2=O)C(=O)N1 (configuration not stated)
outcome [1]: inactive | outcome [2]: inactive | outcome [3]: inactive | outcome [4]: inactive | outcome [5]: inactive | outcome [6]: inactive | outcome [7]: inactive | Potency [8, 21]: inactive | Potency [20]: inactive | outcome [9]: inactive | Potency [10]: inactive | Potency [11]: inactive | Potency [12]: inactive | Potency [13]: inactive | Potency [14]: inactive

CC(=O)OCC(=O)[C@@]12N=C(C)O[C@@H]1C[C@H]1[C@@H]3CCC4=CC(=O)C=C[C@]4(C)[C@H]3[C@@H](O)C[C@@]12C
outcome [1]: inactive | outcome [2]: inactive | outcome [3]: inactive | outcome [4]: inactive | outcome [5]: inactive | outcome [6]: inactive | outcome [7]: inactive | Potency [8, 21]: 425 nM (active) and 155 nM (active) | outcome [9]: inactive | Potency [10]: inactive | Potency [11]: inactive | Potency [12]: inactive | Potency [13]: inactive | Potency [14]: inactive

CC(C)(N)CO
outcome [1]: inactive | outcome [2]: inactive | outcome [3]: inactive | outcome [4]: inactive | outcome [5]: inactive | outcome [6]: inactive | outcome [7]: inactive | Potency [8, 21]: inactive | outcome [9]: inactive | Potency [10]: inactive | Potency [11]: inactive | Potency [12]: inactive | Potency [13]: inactive | Potency [14]: inactive

O=C(O)c1ccc(C(=O)O)cc1
outcome [1]: inactive | outcome [2]: inactive | outcome [3]: inactive | outcome [4]: inactive | outcome [5]: inactive | outcome [6]: inactive | outcome [7]: inactive | Potency [8, 21]: inactive | outcome [9]: inactive | Potency [10]: inactive | Potency [11]: inactive | Potency [12]: inactive | Potency [13]: inactive

CCCCC(CC)CO (configuration not stated)
outcome [1]: inactive | outcome [2]: inactive | outcome [3]: inactive | outcome [4]: inactive | outcome [5]: inactive | outcome [6]: inactive | outcome [7]: inactive | Potency [8, 21]: inactive | outcome [9]: inactive | Potency [10]: inactive | Potency [12]: inactive | Potency [13]: inactive | Potency [14]: inactive
